Laboratory results: PubChem BioAssay
Several values for one entry are separate records, joined by “and”; a condition that tells them apart may be missing. Equal entries are not always repeated. Records with an inconclusive call do not appear. Activity calls are given as the source filed them.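 The calls were made as follows, unless noted: active = z-score of at least 1.8 in each of two replicates, scored against plate mean and spread of sample wells; inactive = the rest.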

Tests used:
[1] = Wnt pathway potentiators raising nuclear beta-catenin – imaging, WNT3A-conditioned medium, mouse C2C12, NPC library, primary screen (AID 1117326; in the data active = nuclear beta-catenin stimulation mostly above about 4.2%, no sharp cut-off; inactive = mostly below about 10%; also: reference of the scale not given here); conditions: stronger effect = higher value
[2] = stimulators of insulin release from INS-1E, primary screen, cell-based, 5 mM glucose, NPC library (AID 1117329;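 active = compound raises insulin release from rat beta cells at 5 mM glucose, no numeric limit stated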; also: reference of the scale not given here); conditions: rat INS-1E insulin secretion, at 10 µM, stronger effect = higher value
[3] = growth inhibition of GSK3B-pretreated HCT116 cells – cell-based, CellTiter-Glo, 0.2 to 20 µM (AID 1117336;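 active = compounds lowering colon cancer cell viability after pretreatment blocking the GSK3B kinase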); conditions: HCT116 viability after GSK3B inhibitor, at 20 µM, stronger effect = higher value
[4] = inhibition of endothelial tube formation, primary screen, imaging, VEGF stimulated, CD31 staining, tube area, NPC library (AID 1117340;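 active = compound that reduces growth-factor-driven endothelial tube area in a mixed cell culture, no cutoff stated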); conditions: VEGF-stimulated ADSC/ECFC co-culture, at 10 µM, stronger effect = higher value
[5] = GLP1 release stimulators, primary, NCI-H716, NPC library (AID 1117341;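 active = compound raises GLP1 secretion from the human gut endocrine cells, with no numeric limit stated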; also: reference of the scale not given here); conditions: NCI-H716 cells, at 10 µM, stronger effect = higher value
[6] = HCT116 colon cancer cell growth inhibition, primary screen, CellTiter-Glo luminescence, NPC library (AID 1117342;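 active = compounds that lower survival of HCT116 colon cancer cells in the luminescence readout, no numeric limit stated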); conditions: at 20 µM (top of the series)
[7] = reduced SW480 viability measured with CellTiter-Glo, NPC library, primary (AID 1117343;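 active = compounds that lower viability of the colon cancer cells in the luminescence readout, with no numeric limit stated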); conditions: CellTiter-Glo luminescence; at 20 µM (top of the series) unless noted
[8] = NPC library primary testing for decreased DLD-1 cell viability via CellTiter-Glo (AID 1117346;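 active = compounds that lower survival of DLD-1 colon cancer cells in the luminescence readout, no cutoff given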); conditions: DLD-1 viability, CellTiter-Glo luminescence; at 20 µM (top of the series)
[9] = test system: Aerobactin synthetase IucA (Klebsiella pneumoniae); experiment: inhibition of K. pneumoniae IucA enzyme – biochemical, Tocris library, absorbance (AID 1345561; call rule not given here;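 also: 100% = enzyme without compound and 0% = no enzyme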); conditions: purified IucA enzyme assay, absorbance (OD) read-out; stronger effect = lower value;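 tested at 8 µM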
[10] = viability loss with induced miR-34 in A549 – imaging, A549 dox-inducible miR-34, nuclei and caspase counts, primary screen (AID 1347080;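 active = compounds whose cell count with miR-34 switched on is under 0.7 times the count with it off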); conditions: A549 miR-34 inducible, Hoechst nuclei count, 48 h
[11] = galactose survival enhancers in mitochondrial complex I cybrids – cell-based, galactose medium, ATP luminescence, primary screen (AID 1645843); conditions: complex I mutant cybrid cells, 72 h, stronger effect = higher value;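 also: positive z means more ATP and so rescue of galactose-driven cybrid death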
[12] = viability loss in pontine glioma line – cell-based, JHH-DIPG-1, MIPE4.0, CellTiter-Glo, qHTS, dose response (AID 1347062; cut-off not given, nearly all actives have AC50 up to about 27 µM;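 also: cells exposed to compound for two days before readout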); conditions: JHH-DIPG-1 viability, CellTiter-Glo ATP luminescence
[13] = growth inhibition of DIPG cells – cell-based, MIPE5.0 library, qHTS (AID 1347068; cut-off not given, nearly all actives have IC50 up to about 30 µM); conditions: SU-DIPG-XXV viability
[14] = MELAS cybrid and Rieske KO viability enhancers – cell-based, MELAS cybrids, Rieske KO mouse fibroblasts, CellTiter-Glo, primary screen (AID 1508586;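 active = mean z-score across replicates of 1.96 or higher in either the MELAS or the Rieske mutant cell line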;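 also: z relative to plate mean and SD of compound and empty wells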); conditions: low glucose
[15] = biological target: NAD(+) hydrolase SARM1 (Homo sapiens) (UniProt Q6SZW1); experiment: blocking NAD cleavage by SARM1 SAM-TIR – cell lysate, NAD-Glo luminescence (AID 1508614;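 active = compound whose remaining NAD level is above about 45 nM, limit read from the data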;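 also: higher remaining NAD means stronger inhibition of SARM1 NADase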); conditions: SAM-TIR HEK293T lysate NADase, at 1 µM, stronger effect = higher value
[16] = P. berghei load reduction in hepatocytes – cell-based, HepG2, luciferase luminescence, HepG2 viability, primary screen (AID 624349; in the data active = parasite load remaining mostly below about 12%, no sharp cut-off; inactive = mostly above about 10%;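 also: 100% = mean of DMSO negative control wells on the same plate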); conditions: P. berghei liver stage in HepG2, luciferase luminescence, concentration not given here; parasite load remaining: stronger effect = lower value; viability: measured here: HepG2 viability without parasites
[17] = stronger effect = lower value, cell number ratio, induced over uninduced
[18] = measured here: relative caspase fold change +Dox/-Dox
[19] = measured here: total cells with miR-34 induction, stronger effect = lower value
[20] = measured here: total cells without miR-34 induction
[21] = MELAS cybrid survival, CellTiter-Glo 48 h, stronger effect = higher value
[22] = Rieske KO mouse fibroblast survival, CellTiter-Glo 72 h

Sequence of NAD(+) hydrolase SARM1 (Homo sapiens) (Q6SZW1 whole entry, looked up): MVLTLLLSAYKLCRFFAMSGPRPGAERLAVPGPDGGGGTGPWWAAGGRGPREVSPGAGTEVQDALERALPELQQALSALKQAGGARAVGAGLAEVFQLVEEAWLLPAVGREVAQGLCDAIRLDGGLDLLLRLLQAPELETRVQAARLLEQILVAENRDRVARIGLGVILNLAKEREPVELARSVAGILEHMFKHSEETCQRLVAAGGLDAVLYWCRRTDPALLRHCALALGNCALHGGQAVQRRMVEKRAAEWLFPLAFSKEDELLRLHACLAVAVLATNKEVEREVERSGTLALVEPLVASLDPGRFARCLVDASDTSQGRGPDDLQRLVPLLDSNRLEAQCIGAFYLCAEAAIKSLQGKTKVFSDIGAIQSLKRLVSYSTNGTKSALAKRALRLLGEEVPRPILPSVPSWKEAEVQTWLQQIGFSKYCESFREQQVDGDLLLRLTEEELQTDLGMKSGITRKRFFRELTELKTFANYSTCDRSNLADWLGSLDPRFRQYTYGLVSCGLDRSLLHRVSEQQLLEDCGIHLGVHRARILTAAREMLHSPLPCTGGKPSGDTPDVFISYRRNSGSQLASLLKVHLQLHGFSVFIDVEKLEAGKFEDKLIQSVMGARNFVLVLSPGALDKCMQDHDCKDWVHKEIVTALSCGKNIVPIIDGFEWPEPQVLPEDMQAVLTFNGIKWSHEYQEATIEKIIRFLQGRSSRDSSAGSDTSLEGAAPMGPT

FC(F)(F)c1ccccc1-n1ccnc1
9410 and 5980 and 9120: cell count [10, 19]
1.92 and 1.05 and 0.962: fold change [10, 18]
9640 and 6310 and 9410: cell count [10, 20]
inactive: nuclear beta-catenin stimulation ([1]; at 10 µM) 1.3% | insulin secretion stimulation [2] 1.7% | viability decrease [3] 2% | tube area decrease [4] -7.9% | GLP1 secretion stimulation [5] -1.9% | inhibition of viability [6] 2.03% | viability decrease (inhibition) [7] -83.5% | viability decrease (inhibition) [8] 4.5% | remaining activity [9] 102% | fold change [10, 17] 0.976 and 0.948 and 0.969 | z-score [11] 0.425 and 1.96
-0.4%: nuclear beta-catenin stimulation ([1]; stimulation, at 2 µM)

CC#C[C@]1(O)CC[C@H]2[C@@H]3CCC4=CC(=O)CCC4=C3[C@@H](c3ccc(N(C)C)cc3)C[C@@]21C
4%: nuclear beta-catenin stimulation ([1]; stimulation, at 2 µM)
active: viability decrease [3] 94.5% | inhibition of viability [6] 84.3% | viability decrease (inhibition) [7] 102% | viability decrease (inhibition) [8] 98.6% | AC50 [12] 235 nM
inactive: nuclear beta-catenin stimulation ([1]; at 10 µM) 9.1% | insulin secretion stimulation [2] 1% | tube area decrease [4] 16.1% | GLP1 secretion stimulation [5] -3.8% | remaining activity [9] 115% | outcome [13] | z-score [14, 21] 1.08 and 0.356 | remaining NAD [15] 10 nM | z-score [11] 0.48 and -0.34 and 0.325
0.475 and 1.05: z-score [14, 22]

CC1(C)Oc2ccc(C#N)cc2[C@@H](N2CCCC2=O)[C@@H]1O
1.17: fold change [10, 18]
0.1%: nuclear beta-catenin stimulation ([1]; stimulation, at 2 µM)
10200: cell count [10, 20]
inactive: nuclear beta-catenin stimulation ([1]; at 10 µM) 0.9% | insulin secretion stimulation [2] 0.4% | viability decrease [3] -2.5% | tube area decrease [4] -8.1% | GLP1 secretion stimulation [5] 3.2% | inhibition of viability [6] 17.9% | viability decrease (inhibition) [7] -2.4% | viability decrease (inhibition) [8] 5.4% | remaining activity [9] 118% | fold change [10, 17] 0.905 | z-score [11] 0.27
9250: cell count [10, 19]

CN=C(NC#N)Nc1ccc(C2=NNC(=O)CC2C)cc1 (stereo not given)
67%: viability [16]
inactive: parasite load remaining [16] 25% | nuclear beta-catenin stimulation ([1]; at 10 µM) -0.7% | insulin secretion stimulation [2] 0.3% | viability decrease [3] -15.4% | tube area decrease [4] -8.1% | GLP1 secretion stimulation [5] -1.9% | inhibition of viability [6] -3.9% | viability decrease (inhibition) [7] 4.1% | viability decrease (inhibition) [8] -10.5% | remaining activity [9] 117% | fold change [10, 17] 0.976 and 0.925 and 0.857 | z-score [14, 21] 0.199 | z-score [11] 0.095 and 0.625
6170 and 8930 and 9670: cell count [10, 19]
-0.1%: nuclear beta-catenin stimulation ([1]; stimulation, at 2 µM)
0.162: z-score [14, 22]
0.912 and 0.898 and 1.1: fold change [10, 18]
6320 and 9660 and 11300: cell count [10, 20]
